Compounds with a hit are over-represented: about 5.2% of the library has one in this group of screens.
A3G deaminase: blocks human APOBEC3G single-stranded DNA deamination; Q9HC16; recombinant A3G, ssDNA deamination FAM/TAMRA fluorescence; inhibition, % at 20 µM; actives 0.28% (n = 330,000);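 active = inhibition of at least 40% at 20 µM, with no more than 30% in the related APOBEC3A deaminase screen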;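 note: plate controls were DMSO wells with A3G for no effect and wells lacking A3G enzyme for full effect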
Target sequence (Q9HC16 whole entry, looked up): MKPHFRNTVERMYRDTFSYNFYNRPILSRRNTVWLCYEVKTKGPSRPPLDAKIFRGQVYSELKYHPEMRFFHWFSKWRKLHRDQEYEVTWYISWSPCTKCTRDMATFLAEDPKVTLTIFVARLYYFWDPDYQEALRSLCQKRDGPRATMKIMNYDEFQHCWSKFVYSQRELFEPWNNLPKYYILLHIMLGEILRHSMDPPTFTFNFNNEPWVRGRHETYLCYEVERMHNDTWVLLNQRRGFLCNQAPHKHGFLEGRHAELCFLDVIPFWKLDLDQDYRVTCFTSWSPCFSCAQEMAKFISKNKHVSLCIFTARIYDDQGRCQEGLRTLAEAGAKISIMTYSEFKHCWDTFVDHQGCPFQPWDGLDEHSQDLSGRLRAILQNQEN
CR mimetic SO: yeast age-related superoxide inhibition as caloric restriction mimetic; S. cerevisiae aged cells, superoxide DHE fluorescence; stronger effect = lower value; superoxide response (% of plate mean), % at 10 µM; actives 0.18% (n = 330,000); AID 2690;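 active = superoxide response under a set limit, about three screen SD below normal, cut at about 65% in these data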;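 note: yeast aged for seven days with compound at 30 °C before DHE staining; 100% = average MFI of all compound-treated wells on the plate with controls excluded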
ALR H2O2 inh: human ALR oxidase inhibition via reduced H2O2; purified ALR, DTT oxidation, H2O2 HRP-luminol luminescence; actives 3.8% (n = 290,000); P55789; inhibition, % (concentration not given with the values);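 active = mean replicate inhibition above about 79%, with every replicate also reaching it, limit read from the data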
A3A deaminase: inhibitors of human APOBEC3A DNA deaminase. actives 0.41% (n = 330,000). P31941. recombinant A3A, FAM/TAMRA ssDNA deamination fluorescence. inhibition, % at 20 µM;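 active = at least 40% inhibition at 20 µM here, with at most 30% in a related deaminase screen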;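 note: plate controls were A3A with DMSO for no effect and wells lacking A3A enzyme for full effect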
Target sequence (P31941 whole entry, looked up): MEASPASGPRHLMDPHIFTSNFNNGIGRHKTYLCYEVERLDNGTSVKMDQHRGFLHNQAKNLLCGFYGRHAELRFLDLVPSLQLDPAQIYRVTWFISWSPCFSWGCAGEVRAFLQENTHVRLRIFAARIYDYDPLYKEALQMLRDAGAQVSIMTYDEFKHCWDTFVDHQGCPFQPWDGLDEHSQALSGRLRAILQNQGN
CendR NRP1 mod: NRP-1/CendR interaction modulation | FAM-RPARPAR peptide binding to NRP-1, fluorescence polarization | inhibition, % at 25 µM | actives 0.85% (n = 360,000) | AID 602438;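 active = inhibition or corrected inhibition above about 18%, plus a signal ratio from 0.5 to 1.5, limit read from the data, passing the limit was not always enough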
PfM18AAP inh: blocks P. falciparum M18 aspartyl aminopeptidase; recombinant PfM18AAP, H-Glu-NHMec fluorogenic cleavage; inhibition, % at 7.35 µM; actives 1.2% (n = 290,000);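 active = inhibition above the campaign mean inhibition over all tested compounds plus 3 SD, cut at about 28% in these data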;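 note: 0% = plate median of test compound wells and 100% = 2 mM ZnCl2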
Superoxide pick: yeast aging superoxide inhibition, cherry pick confirmation; actives 1% (n = 850); shares compounds with CR mimetic SO; AID 434994; superoxide response (% of plate), % at 10 µM; S. cerevisiae aging, superoxide DHE fluorescence; stronger effect = lower value;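 active = superoxide signal below 65% of the plate average of sample wells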;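 note: cells aged with compound for 7 days at 30 degrees C before staining; 100% equals mean DHE fluorescence of all compound wells on the plate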
DHE fluor count: compound alters DHE oxidation or fluorescence in yeast; shares compounds with CR mimetic SO; S. cerevisiae BY4741, flow cytometry; stronger effect = lower value; fluorescence response, % at 10 µM; 850 tested, under 10 active; AID 435000;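 active = fluorescence response below 15%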;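 note: percent of the mean fluorescence averaged over all compound wells on the plate; lower means stronger quenching of DHE signal or ROS scavenging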
APOBEC3A confirm: confirmation of human APOBEC3A DNA deaminase inhibitors | shares compounds with A3A deaminase | recombinant A3A, ssDNA deaminase UDG fluorescence assay | inhibition, % at 20 µM | actives 63% (n = 1,400);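 active = inhibition reaching a set limit, 80% of the first screen's cutoff, at 20 µM in any replicate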;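 note: plate controls were DMSO wells with A3A for no effect and wells lacking A3A enzyme for full effect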
UDG ctr A3A: UDG inhibition in APOBEC3A counter-screen. 1,000 tested, under 10 active. shares compounds with A3A deaminase. inhibition, % at 20 µM. AID 504714. UDG counterscreen, FAM/TAMRA uracil oligo fluorescence; call rule not given here
* marks the source's active call; other numbers are inactive results.

Results for CCNc1nc(OCCNS(=O)(=O)c2cc(C)ccc2C)nc(N(C)C)n1 ?
A3G deaminase: -3; CR mimetic SO: 93; ALR H2O2 inh: -1; A3A deaminase: -1; CendR NRP1 mod: -7; PfM18AAP inh: -4

What do the screens show for `COc1ccc(NC(=O)CSc2nnc(-c3ccoc3C)n2CC2CCCO2)cc1` (stereo not given)?
A3G deaminase: 1; CR mimetic SO: 114; ALR H2O2 inh: -4; A3A deaminase: 0; CendR NRP1 mod: 3; PfM18AAP inh: -4

Results for Cc1ccc(NC(=O)CSc2ccc(-c3ccccn3)nn2)cc1F ?
A3G deaminase: -5; CR mimetic SO: 113; ALR H2O2 inh: -9; A3A deaminase: -5; CendR NRP1 mod: -2; PfM18AAP inh: 11; Superoxide pick: 110; DHE fluor count: 98

What do the screens show for `COC(=O)c1cccc(N2C(=O)c3ccccc3S2(=O)=O)c1`?
A3G deaminase: 19; CR mimetic SO: 145; A3A deaminase: 40*; CendR NRP1 mod: 11; PfM18AAP inh: -4; APOBEC3A confirm: 1

What do the screens show for `O=C(O)c1cccc(-n2cccc2/C=C2\NC(=O)N(Cc3ccc(F)cc3)C2=O)c1`?
A3G deaminase: 29; CR mimetic SO: 91; ALR H2O2 inh: -1; A3A deaminase: 87*; CendR NRP1 mod: -36; PfM18AAP inh: 7; APOBEC3A confirm: 74*; UDG ctr A3A: -2

What do the screens show for `COc1cccc(-c2cc3nc(-c4ccccc4)cc(=O)n3[nH]2)c1`?
A3G deaminase: -11; CR mimetic SO: 89; ALR H2O2 inh: -3; A3A deaminase: -6; CendR NRP1 mod: 7; PfM18AAP inh: 6; Superoxide pick: 91; DHE fluor count: 96

What do the screens show for `COc1ccc(S(=O)(=O)N2CCCC2)cc1C(C)C`?
A3G deaminase: -4; CR mimetic SO: 97; ALR H2O2 inh: -22; A3A deaminase: 0; CendR NRP1 mod: -8; PfM18AAP inh: 4; Superoxide pick: 104; DHE fluor count: 89

Results for COc1ccc(-c2nc(NC(=O)CSc3nnc4ccccn34)ns2)cc1 ?
A3G deaminase: -4; CR mimetic SO: 98; ALR H2O2 inh: -7; A3A deaminase: 1; PfM18AAP inh: 5

How did O=C1/C(=C/c2ccco2)SC(=S)N1CC1CCCO1 (stereo not given) do in these assays?
A3G deaminase: 19; CR mimetic SO: 83; ALR H2O2 inh: -17; A3A deaminase: 56*; CendR NRP1 mod: -40; PfM18AAP inh: 9; APOBEC3A confirm: 26*; UDG ctr A3A: 3

Results for Cn1c(=O)c2ncn(CC(=O)NC3CCCCCC3)c2n(C)c1=O ?
A3G deaminase: 12; CR mimetic SO: 98; ALR H2O2 inh: 3; A3A deaminase: 43*; CendR NRP1 mod: 9; PfM18AAP inh: 4; APOBEC3A confirm: 15

How did Cc1cccc(N(C(=O)c2nsc(Cl)c2Cl)C(C(=O)NC2CCCC2)c2ccc(O)cc2)c1C (stereo not given) do in these assays?
A3G deaminase: -3; CR mimetic SO: 97; A3A deaminase: 0; CendR NRP1 mod: 6; PfM18AAP inh: -2

How did COc1ccc2c(c1)N(C[C@H](C)CN(C)C)c1ccccc1S2 do in these assays?
CendR NRP1 mod: -1

How did CCOC(=O)c1ccc2[nH]c3ccccc3c2c1 do in these assays?
A3G deaminase: -7; CR mimetic SO: 114; ALR H2O2 inh: 0; A3A deaminase: 0; CendR NRP1 mod: 1; PfM18AAP inh: -5

What do the screens show for `CCc1n(CC(O)COCc2ccccc2)c2ccccc2[n+]1C` (stereo not given)?
A3G deaminase: 16; CR mimetic SO: 98; A3A deaminase: 58*; CendR NRP1 mod: -5; PfM18AAP inh: -2; APOBEC3A confirm: 79*; UDG ctr A3A: -2

What do the screens show for `CC(Oc1ccc(F)cc1)C(=O)Nc1cc(S(=O)(=O)N2CCCCC2)ccc1N1CCOCC1` (stereo not given)?
A3G deaminase: 4; CR mimetic SO: 103; ALR H2O2 inh: -2; A3A deaminase: 42*; CendR NRP1 mod: 2; APOBEC3A confirm: 3

What do the screens show for `CC(C)C(=O)N1CCN(c2ccc([N+](=O)[O-])cc2Cl)CC1`?
A3G deaminase: 15; CR mimetic SO: 97; A3A deaminase: 55*; CendR NRP1 mod: -2; PfM18AAP inh: 2; APOBEC3A confirm: 17*; UDG ctr A3A: -2

Results for O=C(c1cccnc1)N1CCN(c2ccc(Cl)cc2)CC1 ?
A3G deaminase: -6; CR mimetic SO: 44*; ALR H2O2 inh: 43; A3A deaminase: 48*; CendR NRP1 mod: 2; PfM18AAP inh: -5; Superoxide pick: 111; DHE fluor count: 89; APOBEC3A confirm: -4; UDG ctr A3A: -2

How did COC/C=C/C1=CC2=CC(=O)C(C)(OC(=O)c3ccco3)C(=O)C2=CO1 (stereo not given) do in these assays?
A3G deaminase: 26; ALR H2O2 inh: -3; A3A deaminase: 58*; APOBEC3A confirm: 60*

What do the screens show for `O=C(c1ccco1)N1CCN=C1SCc1ccc(F)cc1`?
A3G deaminase: -1; CR mimetic SO: 98; ALR H2O2 inh: -6; A3A deaminase: 3; CendR NRP1 mod: -1; PfM18AAP inh: -2

How did O=C(Nc1ccc(Cl)cc1Cl)c1n[nH]c(Cn2cncn2)n1 do in these assays?
A3G deaminase: -8; CR mimetic SO: 95; ALR H2O2 inh: 48; A3A deaminase: -2; CendR NRP1 mod: 5; PfM18AAP inh: -3

How did O=S1(=O)CCC(NCC2CCCO2)C1 (stereo not given) do in these assays?
A3G deaminase: -3; CR mimetic SO: 108; A3A deaminase: 2; CendR NRP1 mod: -6; PfM18AAP inh: -3

Results for Cc1ccc(S(=O)(=O)N2CCCC2)cc1C(=O)O ?
A3G deaminase: 3; CR mimetic SO: 111; ALR H2O2 inh: 0; A3A deaminase: 4; CendR NRP1 mod: 4; PfM18AAP inh: 0; Superoxide pick: 92; DHE fluor count: 93

Bioassay records deposited in PubChem by several laboratories.
